Measurements reported in PubChem BioAssay (NCI).
“And” between values parts separate entries of the source, which are not always exact repeats. Identical values can stand only once. This is part of a sample that, as a whole, favours compounds with a hit. Of some 79,000 tested, about 15% had one in any assay. No stated cut-off is given here; in the data, active means growth inhibition above about 70%; inactive means the rest.

Tests used:
[1] = NCI Yeast Anticancer Drug Screen. Data for the rad50 strain (AID 155);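 further: 0% = growth of vehicle-only cultures of the same strain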; settings: S. cerevisiae rad50 strain growth inhibition; at 50.0 µM; active compounds read high
Outline: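 Readout: growth inhibition relative to vehicle-treated cultures. Compound exposure was carried out in a genetically defined yeast strain deficient in DNA damage repair.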

[2] = NCI Yeast Anticancer Drug Screen. Data for the mec2-1 strain (AID 157); settings: S. cerevisiae mec2-1 strain, at 50.0 µM, active compounds read high
Outline: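 mec2-1 yeast strain, carrying an alteration in DNA damage repair or cell cycle control, was exposed to compounds; growth inhibition was measured relative to vehicle-treated controls.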

[3] = NCI Yeast Anticancer Drug Screen. Data for the sgs1 mgt1 strain (AID 161);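 further: 0% = growth of cultures given vehicle only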; settings: S. cerevisiae sgs1 mgt1 strain, at 50.0 µM, active compounds read high
Outline: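 Growth of a repair-deficient yeast mutant was monitored after compound treatment and expressed as inhibition relative to vehicle-treated cultures.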

[4] = NCI Yeast Anticancer Drug Screen. Data for the cln2 rad14 strain (AID 165);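 further: 0% = growth equal to vehicle treated cultures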; settings: S. cerevisiae cln2 rad14 strain, at 50.0 µM, active compounds read high
Outline: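 Yeast carrying cln2 and rad14 alterations (cell cycle control and DNA damage repair) were exposed to compounds. Growth inhibition was measured against vehicle-treated controls.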

[5] = NCI Yeast Anticancer Drug Screen. Data for the bub3 strain (AID 167); settings: S. cerevisiae bub3 mutant strain, at 50.0 µM, active compounds read high
Outline: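 Readout: yeast growth inhibition, expressed relative to vehicle-only wells. The test organism is a mutant strain from a panel with lesions in DNA repair or checkpoint genes.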

[6] = NCI Yeast Anticancer Drug Screen. Data for the mlh1 rad18 strain (AID 175); settings: S. cerevisiae mlh1 rad18 strain growth inhibition; at 50.0 µM; active compounds read high
Outline: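 Growth inhibition of the yeast strain was measured after compound exposure and expressed relative to vehicle-treated controls. The strain carries defined defects in DNA damage repair.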

Measured: growth inhibition

CCOP(=O)(OCC)C(N)Cc1ccc(OC)c(OC)c1 (stereo unspecified)
inactive: [1] -3.85% | [2] -4% | [3] 2.35% | [4] 19.9% | [5] 13% | [6] -16.6%

CC(=O)O/C=C(/C=C/OC(C)=O)C(C/C=C(\C)C#CC=C(C)C)OC(C)=O (stereo unspecified)
inactive: [1] 4.95% | [2] -13.7% | [3] 0.8% | [4] -2.2% | [5] 5.5% | [6] -0.1%

NC(Cc1ccccc1)c1ccccc1 (stereo unspecified) (tested in a mixture with another compound)
inactive: [1] 0.6% | [2] -17.4% | [3] -6.4% | [4] 9.7% | [5] 2.6% | [6] 2.55%

O=C(OC1CN2CCC1CC2)N(c1ccccc1)c1ccccc1 (stereo unspecified)
inactive: [1] 2.35% | [2] 0.25% | [3] -4.1% | [4] -4.75% | [5] 3.5% | [6] 13.3%

O=NNc1cnccn1
inactive: [1] -15.2% and -8.45% | [2] -23.9% and 1.5% | [3] -37.5% and -16.6% | [4] -3.8% and 4.05% | [5] -19% and -18.5% | [6] -8.25% and -21.2%

O=[N+]([O-])c1ccc(OCc2ccc(COc3ccc(S(=O)(=O)F)cc3)cc2)c(Cl)c1
inactive: [1] -0.6% | [2] -8.15% | [3] -2.3% | [4] -6.35% | [5] -7.6% | [6] -7.5%

COC1=CC(=O)OC(CCc2ccccc2)C1 (stereo unspecified)
inactive: [1] -2.7% | [2] -5.9% | [3] -1.9% | [4] -14.2% | [5] -9.35% | [6] -4.85%

Brc1ccc(NP(Br)(c2ccccc2)(c2ccccc2)c2ccccc2)cc1
inactive: [1] 52.8% | [2] 5.6% | [3] 58% | [4] 11.8% | [5] 11.9% | [6] 20.1%

COc1cc2c3cc1Oc1c(OC)c(OC)cc4c1C(Cc1ccc(cc1)Oc1cc(ccc1O)CC3N(C)CC2)N(C)CC4 (stereo unspecified)
inactive: [1] -18.4% and 5.95% | [2] -30.8% and -27.1% | [3] -9.65% and -29.5% | [4] 12.7% and -14.9% | [5] -0.55% and -12.1% | [6] -10.6% and -41%

CCNC(=S)S
inactive: [1] -7.35% | [2] -8.4% | [3] -13.1% | [4] -0.6% | [5] -2.25% | [6] -3.75%

CC(=O)c1ccc(-c2ccccc2)cc1
inactive: [1] -5.3% | [2] 2.6% | [3] 8.45% | [4] 11.9% | [5] 3.6% | [6] 18.1%

Cc1cc(-n2c(C)nc3ccccc3c2=O)on1
inactive: [1] -35.1% | [2] -15.7% | [3] -4.15% | [4] -47.5% | [5] 8.9% | [6] 3.75%

CCC1C2CC3C4N(C)c5ccccc5C45CC(C2C5O)N3C1O (stereo unspecified)
inactive: [1] 20.9% and -6.8% and -4.75% | [2] -7.75% and 5.2% and -40.8% | [3] -16.9% and 15.7% and -14.2% | [4] -17.9% and -3.4% and -0.6% | [5] 13.6% and -10.1% and -32.2% | [6] -11.4% and -41% and -23.6%

CCCOC(=O)c1cncn1C(C)c1ccccc1 (stereo unspecified)
inactive: [1] 4.4% | [2] 18.7% | [3] 37.5% | [4] 10.7% | [5] 35.6% | [6] 31.4%

CC(C)C(NC(=O)CCl)C(=O)O (stereo unspecified)
inactive: [1] -9.2% | [2] -0.2% | [3] 5.75% | [4] -11.4% | [5] -2.55% | [6] 0.3%

CN(C)c1ccc(C(=O)CCCN2CCC3(CC2)C(=O)NCN3c2ccccc2)cc1
inactive: [1] -13.9% | [2] 8.95% | [3] 5.9% | [4] -40.8% | [5] -1.05% | [6] -11.5%

CC(C)C(=O)OCC1CCCN2CCCCC12 (stereo unspecified)
inactive: [1] 26.9% | [2] 26.4% | [3] 11.9% | [4] 19.2% | [5] 30.3% | [6] -35.2%

COc1ccc(/C=C\c2cc(OC)c(OC)c(OC)c2)cc1OC(=O)CCC(=O)O
inactive: [1] -13.1% | [2] -12.3% | [3] 8.7% | [4] 24.1% | [5] 14.2% | [6] -27.1%

[C-]#[O+].[C-]#[O+].[C-]#[O+].[Ni].c1ccc([PH+](CC[PH+](c2ccccc2)c2ccccc2)CC[PH+](c2ccccc2)c2ccccc2)cc1
inactive: [1] 43.9% | [2] 38.5% | [3] 46.7% | [4] 32.8% | [5] 42.6% | [6] 46.3%

c1ccc(C2(N3CCC4(CC3)OCCO4)CCCCC2)cc1
inactive: [1] 13% | [2] -2.9% | [3] 9.2% | [4] -17.6% | [5] 1.35% | [6] 6.35%

CS(=O)(=O)OC1C2CC(C1OS(C)(=O)=O)C(c1ccccc1)C2C(=O)O (stereo unspecified)
inactive: [1] 25% | [2] 21% | [3] 31.4% | [4] 12.2% | [5] -1.85% | [6] 34.2%
